AmpC detergent – qHTS Inhibitors of AmpC Beta-Lactamase (assay with detergent). AmpC hydrolysis of nitrocefin, absorbance 480 nm, 0.01% Triton. Potency, µM (highest dose often 114 µM), most hits filed as inhibitors. actives 0.041% (n = 370,000). AID 485294, 2010; note: nearly all actives have a fitted effect of over 25% in size
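AmpC (5.3 nM in the dispensed reagent) in 20 mM phosphate pH 7.0 with 0.01% (detergent screen) or 0.0001% Triton X-100 was preincubated with compounds for 15 min at room temperature. Nitrocefin was then added from an 800 uM solution, and hydrolysis was followed at 480 nm.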
Sm TGR inh – qHTS Assay for the Inhibitors of Schistosoma Mansoni Peroxiredoxins | AID 485364, 2010 | purified TGR, DTNB reduction, TNB absorbance 405 nm | Potency, µM (top dose mostly 114 µM), usual class: inhibitors | actives 3% (n = 360,000); note: nearly all actives have a fitted effect of over 60% in size
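First, TGR (20 nM dispensed) and NADPH were mixed with compound. Second, a 15 min room-temperature incubation followed. Third, further NADPH and then DTNB were added to start the reaction. Finally, TNB absorbance was monitored kinetically.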
Giardia FBPA inh-1 – qHTS Assay for Inhibitors of Fructose-1,6-bisphosphate Aldolase from Giardia Lamblia; A8B2U2; purified Giardia FBPA; Potency, µM (top dose mostly 59.6 µM), usual class: inhibitors; actives 0.71% (n = 290,000); note: nearly all actives have a fitted effect of over 55% in size
Target sequence (A8B2U2 whole entry, looked up): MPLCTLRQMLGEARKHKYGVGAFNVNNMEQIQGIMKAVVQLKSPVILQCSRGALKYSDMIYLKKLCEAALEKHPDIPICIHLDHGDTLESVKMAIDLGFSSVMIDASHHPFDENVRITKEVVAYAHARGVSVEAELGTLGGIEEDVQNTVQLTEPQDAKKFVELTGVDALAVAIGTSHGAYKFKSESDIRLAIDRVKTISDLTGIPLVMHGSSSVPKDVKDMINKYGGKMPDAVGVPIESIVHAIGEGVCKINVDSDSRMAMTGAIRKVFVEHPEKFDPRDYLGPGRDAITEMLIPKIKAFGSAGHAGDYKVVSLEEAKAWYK
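Giardia FBPA (40 nM reagent) was preincubated 10 min at RT with compound (up to 57.5 uM final), then substrate plus GAPDH/TPI/NAD/arsenate coupling system with diaphorase/resazurin was added; resorufin fluorescence (525/598 nm) was read after 20 min.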
AmpC inh no detg – qHTS Inhibitors of AmpC Beta-Lactamase (assay without detergent) | actives 0.52% (n = 330,000) | Potency, µM (doses to about 57.1 µM), hits mostly inhibitors | AID 485341, 2010 | AmpC nitrocefin hydrolysis, absorbance 480 nm, 0.0001% Triton | P00811; note: nearly all actives have a fitted effect of over 20% in size
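20 mM phosphate pH 7.0 + 0.01% (detergent screen) or 0.0001% Triton X-100; 5.3 nM AmpC reagent; cpd preinc 15 min RT; nitrocefin (800 uM stock) to start; A480 q20 s × 4 min; Activity was normalised to no-enzyme and no-compound control wells.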
Giardia growth – qHTS Assay for Inhibitors of Fructose-1,6-bisphosphate Aldolase from Giardia Lamblia: Giardia lamblia growth inhibition; actives 5% (n = 1,500); Giardia lamblia trophozoite growth inhibition; Potency, µM (doses to about 57.5 µM), actives largely listed as inhibitors; shares compounds with Giardia FBPA inh-1;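 note: trophozoites exposed to compound for 48 h at 37 °C; nearly all actives have a fitted effect of over 70% in size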
Mammal cell tox – qHTS Assay for Inhibitors of Fructose-1,6-bisphosphate Aldolase from Giardia Lamblia: Mammalian cellular toxicity; shares compounds with Giardia FBPA inh-1; mammalian cell viability counter-screen, qHTS; Potency, µM (titrated, usually from 57.5 µM), actives largely listed as inhibitors; actives 4% (n = 1,500); AID 2786, 2010;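 note: Chinese hamster ovary cells used as mammalian cytotoxicity surrogate; viability measured as cellular ATP by luminescence; compound exposure lasted 48 h before reading; nearly all actives have a fitted effect of over 60% in size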
Giardia FBPA inh-2 – qHTS Assay for Inhibitors of Fructose-1,6-bisphosphate Aldolase from Giardia Lamblia: Primary screen confirmation; actives 5% (n = 1,500); purified Giardia aldolase enzyme activity, qHTS; Potency, µM (highest dose often 57.5 µM), most hits filed as inhibitors; shares compounds with Giardia FBPA inh-1; AID 2787, 2010; note: nearly all actives have a fitted effect of over 45% in size
Rabbit FBPA inh – qHTS Assay for Inhibitors of Fructose-1,6-bisphosphate Aldolase from Giardia Lamblia: Rabbit FBPA Selectivity; shares compounds with Giardia FBPA inh-1; Rabbit muscle FBPA enzyme inhibition, selectivity counter-screen; Potency, µM (highest dose often 57.5 µM), most hits filed as inhibitors; actives 4% (n = 1,500); note: nearly all actives have a fitted effect of over 60% in size
Target sequence (P00883 whole entry, looked up): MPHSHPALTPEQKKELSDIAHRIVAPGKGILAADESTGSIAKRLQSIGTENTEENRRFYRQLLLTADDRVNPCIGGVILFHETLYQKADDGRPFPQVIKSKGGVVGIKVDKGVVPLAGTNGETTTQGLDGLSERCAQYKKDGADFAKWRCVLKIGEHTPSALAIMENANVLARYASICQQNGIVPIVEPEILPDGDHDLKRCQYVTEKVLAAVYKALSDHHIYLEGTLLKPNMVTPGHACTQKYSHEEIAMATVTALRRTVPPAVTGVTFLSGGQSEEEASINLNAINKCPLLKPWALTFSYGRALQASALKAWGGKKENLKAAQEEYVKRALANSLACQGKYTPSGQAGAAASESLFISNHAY
GAPDH counter – qHTS Assay for Inhibitors of Fructose-1,6-bisphosphate Aldolase from Giardia Lamblia: Coupling assay counterscreen confirmation; shares compounds with Giardia FBPA inh-1; GAPDH coupling enzyme counterscreen, biochemical, qHTS; Potency, µM (highest dose often 57.5 µM), most hits filed as inhibitors; actives 6% (n = 1,500); AID 2795, 2010; note: nearly all actives have a fitted effect of over 55% in size
A number is an active result; [ ] = remark or other dose. Rows were chosen to be rich in hits. Some 3.6% of all compounds tested hit in one or more screens of this group. Calls come from the whole dose curve; as a rule, active = well fitted curve in the direction sought with a large enough effect; inconclusive = small, poorly fitted or top-dose-only effect, or another doubt; inactive = no such curve, though single readings can be large; an effect the other way counts as inactive or inconclusive.

For Cc1ccc(/C=C2\SC(=S)N(NS(=O)(=O)c3ccc(C)cc3)C2=O)cc1 the results were AmpC detergent inactive, Sm TGR inh inactive, Giardia FBPA inh-1 25.1µM, AmpC inh no detg inactive, Giardia growth inactive, Mammal cell tox inactive, Giardia FBPA inh-2 inactive, Rabbit FBPA inh inactive and GAPDH counter inactive.
CN(CC(=O)Nc1c(Cl)cccc1Cl)C(=O)c1cc2ccccc2cc1O was read as AmpC detergent inconclusive, Sm TGR inh inactive and AmpC inh no detg inactive.
For Cc1ccc(C)c(NC(=O)Cn2c(=O)n(CCC(C)C)c(=O)c3cccnc32)c1 the results were AmpC detergent inactive and Sm TGR inh inactive.
Screening CCOCCCn1c(C)nc2c[n+](CC(=O)c3ccc4ccccc4c3)cc(Br)c21 returned AmpC detergent inactive, Sm TGR inh inactive, Giardia FBPA inh-1 inactive and AmpC inh no detg inactive.
For CN1CCc2cccc3c2C1Cc1ccc(O)c(O)c1-3 (stereo unspecified) the results were AmpC detergent inconclusive, Giardia FBPA inh-1 14µM, AmpC inh no detg inactive, Giardia growth inactive[10.4 µM], Mammal cell tox inactive, Giardia FBPA inh-2 inconclusive, Rabbit FBPA inh inconclusive and GAPDH counter inactive.
CN(C)c1nnnn1-c1ccc(OC(F)(F)F)cc1 was read as AmpC detergent inactive, Sm TGR inh inactive, Giardia FBPA inh-1 inactive and AmpC inh no detg inactive.
Cn1ncc(Br)c1C(=O)N/N=C/c1cccc(OC2CSC2)c1 was read as AmpC detergent inactive, Sm TGR inh inactive, Giardia FBPA inh-1 inconclusive, AmpC inh no detg inactive, Giardia growth inactive, Mammal cell tox inactive, Giardia FBPA inh-2 31.6µM, Rabbit FBPA inh 35.5µM and GAPDH counter 35.5µM.
For Nc1nc(=S)n(-c2ccccc2)[nH]1 the results were AmpC detergent inactive, Sm TGR inh inactive, Giardia FBPA inh-1 7.1µM, AmpC inh no detg inactive, Giardia growth inactive, Mammal cell tox inactive, Giardia FBPA inh-2 inactive, Rabbit FBPA inh inactive and GAPDH counter inactive.
Screening CN(C)c1ncnc2c1NC1=C(S2)C(=NCCCC(=O)O)CC(C)(C)C1 returned AmpC detergent inactive, Sm TGR inh inconclusive, Giardia FBPA inh-1 inconclusive, AmpC inh no detg inactive, Giardia growth inactive, Mammal cell tox inactive, Giardia FBPA inh-2 inactive, Rabbit FBPA inh inactive and GAPDH counter inactive.
`Cc1cc(Br)ccc1OCCOCCN1CCCC1` gave AmpC detergent inactive, Sm TGR inh inactive, Giardia FBPA inh-1 16µM, AmpC inh no detg inactive, Giardia growth inactive[10.4 µM], Mammal cell tox inactive, Giardia FBPA inh-2 inactive, Rabbit FBPA inh inactive and GAPDH counter inactive.
CCCCc1c(O)nc(SC2CC(=O)N(c3ccc(C(=O)OCC)cc3)C2=O)[nH]c1=O (stereo unspecified) was read as AmpC detergent inconclusive, Sm TGR inh inactive, Giardia FBPA inh-1 7.1µM, AmpC inh no detg inactive, Giardia growth inactive[10.4 µM], Mammal cell tox inactive, Giardia FBPA inh-2 inactive, Rabbit FBPA inh inactive and GAPDH counter inactive.
For Cc1cc(C)c(NC(=S)N(CCc2ccncc2)C(C)C)c(C)c1 the results were AmpC detergent inactive, Sm TGR inh inactive, Giardia FBPA inh-1 10µM, AmpC inh no detg inactive, Giardia growth inactive, Mammal cell tox inactive, Giardia FBPA inh-2 inactive, Rabbit FBPA inh inactive and GAPDH counter inactive.
CC(/C=C/c1ccco1)=N\NC(=O)CNc1ccc2ccccc2c1 was read as AmpC detergent inactive, Sm TGR inh inactive, Giardia FBPA inh-1 inconclusive and AmpC inh no detg inactive.
Screening CC1(O)CC2C(CC1O)C2(C)C (stereo unspecified) returned Giardia FBPA inh-1 inactive.
Screening COc1cccc(CN2CCNC(=O)C2CC(=O)N(C)C2CCOCC2)c1 (stereo unspecified) returned AmpC detergent inactive, Sm TGR inh inconclusive, Giardia FBPA inh-1 inactive and AmpC inh no detg inactive.
Cc1nccn1CC1CCc2c(c3ccccc3n2C)C1=O (stereo unspecified) was read as AmpC detergent inactive, Sm TGR inh inactive, Giardia FBPA inh-1 20µM, AmpC inh no detg inactive, Giardia growth inactive[10.4 µM], Mammal cell tox inactive, Giardia FBPA inh-2 inactive, Rabbit FBPA inh inactive and GAPDH counter inactive.
`CCOC(=O)c1cc(NC(=O)CC(C)(C)CC(=O)O)ccc1N1CCCCC1` gave AmpC detergent inactive, Sm TGR inh inactive, Giardia FBPA inh-1 inactive and AmpC inh no detg inactive.
`CCOC(=O)C1(Cc2ccccc2C)CCCN(C(=O)CCc2cccnc2)C1` (stereo unspecified) gave AmpC detergent inactive, Sm TGR inh inactive, Giardia FBPA inh-1 inactive and AmpC inh no detg inactive.
For O=C1CN(C(=S)NC(=O)c2ccccc2[N+](=O)[O-])CCN1 the results were AmpC detergent inactive, Sm TGR inh inactive, Giardia FBPA inh-1 11.2µM, AmpC inh no detg inactive, Giardia growth inconclusive, Mammal cell tox inactive, Giardia FBPA inh-2 inactive, Rabbit FBPA inh inactive and GAPDH counter inactive.
For O=c1oc2ccccc2c(O)c1Cc1cc(Cl)c2cccnc2c1O the results were AmpC detergent inactive, Sm TGR inh inactive, Giardia FBPA inh-1 10µM, AmpC inh no detg inactive, Giardia growth inconclusive, Mammal cell tox inactive, Giardia FBPA inh-2 inactive, Rabbit FBPA inh inactive and GAPDH counter inactive.
For Cc1cc(/C=C2\C(=O)NC(=O)N(c3cccc(F)c3)C2=O)c(C)n1-c1cc(C(=O)O)cc(C(=O)O)c1 the results were AmpC detergent inactive, Sm TGR inh inconclusive, Giardia FBPA inh-1 inactive and AmpC inh no detg inactive.
COc1ccc(NC(=O)CN(C)S(=O)(=O)c2ccc3nc(C)sc3c2)cc1 was read as AmpC detergent inactive and Sm TGR inh inactive.
CN1C(=O)c2ccccc2Sc2ccc(NC(=O)NCc3cccc(Cl)c3)cc21 was read as AmpC detergent inactive and Sm TGR inh inactive.

Screening results (PubChem BioAssay)
